Reference: PubChem BioAssay (NCATS)
Results filed as inconclusive are left out. Values without a mark were called inactive. Activity calls are given as the source filed them. The call rests on the fitted dose curve.

target: Vitamin D3 receptor (Homo sapiens) (UniProt P11473); test: qHTS assay for small molecule antagonists of vitamin D receptor signaling (AID 588541); details: HEK293T VDR-UAS-bla, beta-lactamase ratio, antagonist mode; series mostly up to 76.7 µM; activity change, negative = inhibition: at the top concentration;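 further: receptor activated by calcitriol during compound treatment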
Excerpt: NIH Chemical Genomics Center [NCGC]
U.S. Environmental Protection Agency [EPA]
National Institutes of Environmental Health Sciences [NIEHS]
National Toxicology Program [NTP]
The Vitamin D receptor (VDR) is a member of nuclear hormone receptor superfamily and it plays a critical role in calcium homeostasis and bone metabolism. It plays a role in inducing cell differentiation, inhibiting cell growth and in thrombogenicity. So, VDR that mediates these effects represents a pharmacological target in prevention and treatment of hyperproliferative malignancies, such as cancer and psoriasis, cardiovascular, immunological, inflammatory and renal diseases etc.
NCGC Assay Protocol Summary
Using a beta-lactamase reporter-gene under control of Vitamin D receptor (VDR) response element, a cell-based assay [GeneBLAzer (VDR -UAS-bla assay developed by Invitrogen] was used to measure VDR ligands signaling. GeneBLAzer VDR -UAS-bla HEK293T cells were used with assay medium containing 2% charcoal-stripped FBS. The assay was performed in clear bottom black Greiner 1536-well plates. Library compounds were measured for their ability to inhibit the reporter gene activity. Compounds were screened in a titration series in 1536-well format. The fluorescence intensity (405 nm excitation, 460/530 nm emission) was measured using an EnVision plate reader. Data was normalized relative to 1-alpha,25-Dihydroxy vitaminD3 control (50 nM, 100%) and DMSO only wells (basal, 0%). Concentration-response titration points for each compound were fitted to the Hill equation yielding concentrations of half-maximal inhibition (IC50) and maximal response (efficacy) values.
qHTS protocol for VDR beta-lactamase assay in antagonist mode
[Step] [Parameter] [Value] [Description]
1. Reagent; 5 uL; 2000 cells/well
2. Incubation; 37 C for 5 hrs
4. Controls (DMSO); 23 nL,
5. Agonist (Stimulator); 1uL; 1-alpha,25-Dihydroxy vitaminD3 at 50 nM and 3 nM final concentrations
6. Incubation; 37 C for 16 hrs
7. Detection reagent; 1 uL of CCF4-dye
8. Incubation; RT for 2 hrs
9. Detection; Fluorescence; Envision plate reader
On the % scale 0 is the no-effect control and ±100 the full control effect.

Sequence of Vitamin D3 receptor (Homo sapiens) (P11473 whole entry, looked up): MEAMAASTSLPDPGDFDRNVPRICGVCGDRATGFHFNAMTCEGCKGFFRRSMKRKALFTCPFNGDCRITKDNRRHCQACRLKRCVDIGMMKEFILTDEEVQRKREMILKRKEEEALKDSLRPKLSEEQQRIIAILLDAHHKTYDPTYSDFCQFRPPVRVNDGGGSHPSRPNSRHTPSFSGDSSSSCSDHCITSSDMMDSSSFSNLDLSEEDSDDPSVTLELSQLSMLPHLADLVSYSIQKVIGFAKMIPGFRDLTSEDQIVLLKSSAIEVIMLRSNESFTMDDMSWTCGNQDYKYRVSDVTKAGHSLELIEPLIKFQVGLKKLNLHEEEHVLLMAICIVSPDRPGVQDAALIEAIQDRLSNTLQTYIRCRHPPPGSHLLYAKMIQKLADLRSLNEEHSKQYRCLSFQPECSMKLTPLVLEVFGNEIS

Row | SMILES | activity change, negative = inhibition | Potency
1 | COC(=O)C(C)Oc1ccc(Oc2ncc(C(F)(F)F)cc2Cl)cc1 (stereo not given) | -0.193% | 
2 | CCOC(=O)C(C)Oc1ccc(Oc2nc3ccc(Cl)cc3o2)cc1 (stereo not given) | -8.48% | 
3 | Nc1ccc(N)c2c1C(=O)c1c(N)ccc(N)c1C2=O | 6.35% | 
4 | C=C(C)C(=O)OCCOC(=O)C(=C)C | 0.432% | 
5 | COC(=O)c1c(Cl)nn(C)c1S(=O)(=O)NC(=O)Nc1nc(OC)cc(OC)n1 | 6.62% | 
6 | CC(C)Nc1nc(N)nc(Cl)n1 |  | inactive
7 | CCCCCc1ccc(N)cc1 | 6.01% | 
8 | CC(C)(C)c1ccc(O)c(C(C)(C)C)c1 | 4.42% | 
9 | O=S(=O)(O)c1ccc(N=Nc2c(O)ccc3cc(S(=O)(=O)O)ccc23)cc1 | -0.184% | 
10 | C=CC(=O)OCC(C)OCC(C)OCC(C)OC(=O)C=C (stereo not given) | 3.15% | 
11 | O=C(Cl)c1cccc(C(=O)Cl)c1 | 0.633% | 
12 | CCc1c(C(=O)O)c(=O)cnn1-c1ccc(Cl)cc1 | 3.28% | 
13 | CCCCNS(=O)(=O)c1ccccc1 | -2.92% | 
14 | C=C(C)C(=O)OCC[N+](C)(C)C | 7% | 
15 | OCc1cccc(Oc2ccccc2)c1 | 7.1% | 
16 | Cc1ccc(Cl)cc1Cl | -2.32% | 
17 | C[Si]1(C)O[Si](C)(C)O[Si](C)(C)O1 | 7.28% | 
18 | c1ccc(OCCOc2ccccc2)cc1 | 7.08% | 
19 | CCCCCCc1ccc(N)cc1 | 2.81% | 
20 | C[Si]1(C)O[Si](C)(C)O[Si](C)(C)O[Si](C)(C)O1 | 1.96% | 

Row | SMILES | activity change, negative = inhibition | Potency
21 | CCCC[O][Al]([O]CCCC)[O]CCCC | 1.56% | 
22 | O=[N+]([O-])C(CO)(CO)CO | -1.24% | 
23 | FC(F)(F)c1ccc(Cl)c(Cl)c1 | 0.363% | 
24 | CC(=O)/C=C/C1C(C)=CCCC1(C)C (stereo not given) | 1.58% | 
25 | CCCCCCCCCCCO | 6.39% | 
26 | CCCCC(CC)COC(C)=O (stereo not given) | 7.84% | 
27 | O=C(O)C(c1ccc(Cl)cc1)c1ccc(Cl)cc1 | 4.98% | 
28 | O=C(OCCOCCOC(=O)c1ccccc1)c1ccccc1 | -4.56% | 
29 | COCCO |  | inactive
30 | CCCCCOC(=O)COc1cc(N2C(=O)C3=C(CCCC3)C2=O)c(F)cc1Cl | -12.2% | 
31 | CNc1nc(=O)n(C2CCCCC2)c(=O)n1C | -2.3% | 
32 | CCCCCCCCCCCCO | 2.63% | 
33 | NCCCCCCCCCCCC(=O)O | 1.67% | 
34 | CC1(C)C(=O)N(Br)C(=O)N1Br | -4.12% | 
35 | C=C(C)C(=O)OCCCCCCCCCCCC | 9.23% | 
36 | O=c1n(CCO)c(=O)n(CCO)c(=O)n1CCO | 11.2% | 
37 | CC(=O)N(CCN(C(C)=O)C(C)=O)C(C)=O | 4.75% | 
38 | Cn1c(=O)[nH]c(=O)n(C2CCC(O)CC2)c1=O (stereo not given) | -5.01% | 
39 | CCSC(=O)N(CC(C)C)CC(C)C | -1.22% | 
40 | CCCCCCCC[Si](Cl)(Cl)Cl | -7.63% | 
